Assay results from the supplement of paper PMC6555819.

Legend:
Assay in all cases: PBM binding z-score (relative to random genomic background probes); higher = stronger binding; sequences stand for … in GC…GCGATTGACAGCGTAGAATGAAGG
[1] = tested on: FXR:RXRa (NR concentration 270 nM, RXRa partner concentration 90 nM)
Summary of the method: (§1)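 Ligand-free nuclear receptor dimers were bound for 1 h to custom Agilent 4×180K protein-binding microarrays. Detection used antibodies against each partner (one per run). Binding z-scores rest on regression-normalized fluorescence, with random background probes as the reference.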

[2] = tested on: LXRa:RXRa (NR concentration 270 nM, RXRa partner concentration 90 nM)
Summary of the method: as §1

[3] = tested on: LXRa homodimer (NR concentration 270 nM)
Summary of the method: as §1

[4] = tested on: LXRb:RXRa (NR concentration 270 nM, RXRa partner concentration 90 nM)
Summary of the method: as §1

[5] = tested on: LXRb homodimer (NR concentration 270 nM)
Summary of the method: as §1

[6] = tested on: PPARa:RXRa (NR concentration 270 nM, RXRa partner concentration 90 nM)
Summary of the method: as §1

[7] = tested on: PPARg:RXRa (NR concentration 180 nM, RXRa partner concentration 90 nM)
Summary of the method: as §1

[8] = tested on: PPARg:RXRa 270nM:90nM, anti-RXR (NR concentration 270 nM, RXRa partner concentration 90 nM)
Summary of the method: as §1

[9] = tested on: PPARg:RXRa 30nM:10nM, anti-RXR (NR concentration 30 nM, RXRa partner concentration 10 nM)
Summary of the method: as §1

[10] = tested on: PPARg:RXRa 90nM:30nM, anti-RXR (NR concentration 90 nM, RXRa partner concentration 30 nM)
Summary of the method: as §1

Row | Sequence | PBM binding z-score [1] | PBM binding z-score [2] | PBM binding z-score [3] | PBM binding z-score [4] | PBM binding z-score [5] | PBM binding z-score [6] | PBM binding z-score [7] | PBM binding z-score [8] | PBM binding z-score [9] | PBM binding z-score [10]
1 | TCTGCTAGGTCAACGATGGTCAGCTAGTCTGCTA | 3.29 | 2.53 | -0.369 | 1.39 | -0.445 | 3.44 | 2.46 | 2.9 | 1.75 | 2.53
2 | CCTAGCAGGCCAGGATCACTCAAGCATTTCGCTT | -0.0228 | -0.302 | -0.315 | -0.395 | -0.796 | -0.414 | -0.143 | -0.455 | -0.969 | -0.909
3 | GCGACTGGGGCAAAGCAAGTTACCATAAGGTTGG | -0.106 | -0.224 | -0.376 | -0.3 | -0.665 | 0.868 | 0.964 | 1.1 | -0.269 | 0.301
4 | ACAGACAGGTGAGTGAAGGTAACTCTGCTGGACG | 0.466 | 0.168 | -0.478 | -0.2 | -0.638 | 0.435 | 0.657 | -0.0647 | -0.0941 | 0.019
5 | ATCGAAAGGTCGTGAGGTGAGGATACAGAAAGGC | 5.69 | 4.09 | 0.323 | 3.37 | 0.581 | 5.08 | 4.41 | 4.73 | 1.86 | 3.51
6 | TCATATAGGTAAACAGGTGTAAGTCCGTAAGTTA | 0.827 | 0.785 | -0.0064 | 0.69 | -0.189 | 1.41 | 1.35 | 2.56 | 3.79 | 3.09
7 | TCTTGTAGATCAGCATGTTAAGAAAGCTGGCCAA | 0.0411 | 0.107 | -0.479 | 0.0271 | -0.503 | 0.231 | -0.371 | 1.52 | 2.44 | 2.19
8 | CAAACTAGCTCACGAAAGGTCAAAGTCGAATGAC | 4.81 | 5.42 | 5.5 | 5.58 | 2.21 | 5.38 | 2.42 | 4.26 | 1.46 | 3.03
9 | CCTAGTTGGTCAGGAGGACACACACCGGATATGA | 0.321 | 0.0708 | 0.61 | 0.0444 | 0.0185 | 0.000867 | 1.08 | 0.072 | -0.0757 | -0.0104
10 | CGAACTAGGTCATCCAGGACAGTGAATACATTGA | 4.28 | 2.79 | 0.603 | 2.04 | 0.134 | 4.91 | 7.69 | 6.5 | 4.15 | 6.05
11 | TTACCAGGGTGAAGGTCGTTGATCCCTCTGTAGA | 1.98 | 1.73 | -0.022 | 1.44 | -0.184 | 3.62 | 6.75 | 6.39 | 4.84 | 6.33
12 | CCTCGGAGGCCAGAAGGTCAGAGCTGTCCGCTTT | 1.46 | 1.39 | -0.337 | 0.993 | -0.99 | 1.97 | -0.665 | 1.19 | -0.826 | 0.521
13 | GGAACGAGGGCAAAGTTGTTAGCATCTGTCGACG | 0.763 | 0.635 | -0.337 | 0.517 | -0.419 | 2.61 | 3.61 | 4.82 | 2.96 | 4.84
14 | GATACAGGGTCAAGGCCAGATTACGCGTATTGAT | 7.02 | 4.53 | 0.129 | 4.07 | 0.268 | 5.77 | 5.99 | 5.29 | 2.36 | 4.09
15 | CGTCCAAGGTCATAGGAGGTCGGTGAAGACAGAT | 7.17 | 6.22 | 1.31 | 4.11 | 0.234 | 5.36 | 4.31 | 4.86 | 1.6 | 3.35
16 | CCTTAAGGGTCACTGACAGGTTATAGCATTTGGA | 7.39 | 5.66 | 0.887 | 5.01 | 0.447 | 6.24 | 6.29 | 6.19 | 2.45 | 4.77
17 | TCTTGTAGATGAGCAGGTTAAGAAAGCTGGCCAA | -0.174 | -0.248 | -0.441 | -0.166 | -1.02 | 0.327 | -0.56 | 0.706 | 1.86 | 1.32
18 | CGTCCATGGTCATAGGAGGTCAGTGAAGACAGAT | 1.81 | 3.6 | 1.31 | 2.3 | -0.0706 | 2.59 | 0.994 | 1.19 | -0.128 | 0.421
19 | CCAACTAGGTCAAGGACAGTGAATCTCCGCACGC | 3.25 | 2.12 | 0.634 | 1.47 | 0.422 | 3.96 | 6.59 | 5.37 | 3.19 | 4.79

Row | Sequence | PBM binding z-score [1] | PBM binding z-score [2] | PBM binding z-score [3] | PBM binding z-score [4] | PBM binding z-score [5] | PBM binding z-score [6] | PBM binding z-score [7] | PBM binding z-score [8] | PBM binding z-score [9] | PBM binding z-score [10]
20 | GCGAGTGGGGCATCAGCAGGTTACCATAACTTAA | -0.42 | -0.14 | -0.135 | 1.15 | 0.239 | 1.15 | 0.528 | 0.575 | -0.218 | 0.332
21 | AGAATGAGGTTAAGACCAGGGAAACAGAATACAT | 2.32 | 1.88 | -0.015 | 1.61 | -0.233 | 3.48 | 2.1 | 2.15 | 0.945 | 1.71
22 | GCGACTGGGGCCTCAGCAGGTTACCATAACTTAA | -0.561 | -0.698 | -0.704 | -0.145 | -1.25 | -0.221 | -0.306 | -0.849 | -0.842 | -0.966
23 | CGTCAAAGTTCAACAAAGGTAACGTAAAGCACGC | 7.15 | 6.13 | 3.38 | 3.9 | 1.98 | 4.83 | 5.08 | 5.42 | 2.27 | 4.23
24 | CCGACTGGGGTAAAGGTTACCATACTCAGTACGA | 1.25 | 1.37 | -0.204 | 2.11 | -0.702 | 5.22 | 11.1 | 9.31 | 8.82 | 10.7
25 | CGAACTAGGTCAATGACAGTGAATCTCCGCACGC | 3.48 | 2.25 | 0.283 | 1.56 | -0.147 | 4.35 | 6.92 | 5.8 | 2.99 | 5.2
26 | ACGTACGGGTCAACGAGGTTATAGCACGCGTATA | 7 | 4.84 | 0.327 | 4.27 | 0.00154 | 5.95 | 5.01 | 4.94 | 1.55 | 3.46
27 | CCTTACGGGTCACGAGGTTAGAGCACGACGAGCG | 6.98 | 4.06 | 0.353 | 3.58 | 0.0179 | 5.8 | 7.39 | 6.87 | 3.49 | 6.11
28 | TCTTGTAGATCAGCAGGTTAAGAAGGCTGGCCAA | 0.433 | 0.344 | -0.0872 | 0.367 | -0.714 | 0.674 | -0.387 | 1.6 | 2.59 | 2.41
29 | AGTCAAAGTTCATCTAGTTAACGTAAGATATGCT | 6.78 | 6.1 | 5.42 | 3.68 | 2.06 | 4.77 | 6.49 | 5.96 | 3.55 | 5.46
30 | ACAAACAGGTGATGAAGGTAACTCAGGCTATCAT | 0.258 | 0.355 | 0.00497 | 0.22 | 0.327 | 0.415 | 0.866 | 0.462 | 0.363 | 0.0404
31 | GCGACTGGGGCATCAGCACGTTACCATAACTTAA | -0.278 | -0.417 | -0.429 | 0.31 | -0.932 | 0.476 | 0.927 | 0.64 | -0.0937 | 0.15
32 | GCGACTGGGGCAAAGCTGGTTACCATAAGGTTGG | -0.489 | -0.411 | -0.621 | -0.147 | -0.966 | 0.78 | 0.929 | 1.26 | -0.311 | 0.816
33 | CCTCCAAGGTCAGAGAGGTCAGTGAATGCCGAGT | 5.62 | 5.09 | 2.77 | 4.43 | 0.381 | 4.71 | 3.2 | 4.06 | 1 | 2.54
34 | CGTCCAAGGTCAATGCTCGGTCAGTGAAAGCATT | 5.98 | 5.55 | 2.7 | 4.04 | 0.788 | 5 | 3.34 | 3.99 | 1.61 | 2.79
35 | CCTGCTAGGTCAATGGTCAGCTACAGCAGCTCGC | 3.03 | 2.08 | -0.0038 | 1.55 | -0.217 | 2.98 | 4.03 | 5.1 | 2.52 | 4.92
36 | TCTATTAGTTCATTAGGGCAACCGAAACAGCGGA | 1.12 | 1.73 | 1.56 | 1.29 | 1.34 | 2.47 | 1.21 | 2.92 | 3.81 | 3.34
37 | CGAACTTGGTCAAGGACAGTGAATCTCCGCACGC | 0.162 | -0.375 | -0.73 | -0.622 | -1.03 | -0.114 | 0.382 | 0.0325 | -0.999 | -0.567
38 | TTACCAAGGTGGGCTGAGGTCGTTGATCCAACTC | 1.56 | 0.463 | -0.083 | 0.938 | -0.656 | 0.97 | -0.473 | 0.212 | -0.219 | -0.0469
